Measurements: PubChem BioAssay AID2730 (National Center for Advancing Translational Sciences (NCATS), 2010)
Some of the results follow. Inconclusive results are not listed. The source made the active and inactive calls. Calls come from the whole dose curve; as a rule, active = well fitted inhibition curve with a large enough effect; inconclusive = small, poorly fitted or top-dose-only effect; inactive = no such curve, though single readings can be large or run the other way.

experiment: High Content Assay for Compounds that inhibit the Assembly of the Perinucleolar Compartment: Confirmation of PNC Inhibition; conditions: PC3M PTB-GFP, PNC prevalence imaging, 16 h; series mostly up to 46.1 µM
Source text: High Content Assay for Compounds that inhibit the Assembly of the Perinucleolar Compartment NIH Chemical Genomics Center [NCGC] NIH Molecular Libraries Probe Centers Network [MLPCN] MLPCN Grant: MH082371-01A2 Assay Submitter (PI): Sui Huang, Northwestern University, Feinberg School of Medicine, Cell and Molecular Biology, Chicago, Illinois. The perinucleolar compartment (PNC) is a non-membrane-bound nuclear subdomain that is associated with but structurally distinct from the nucleolus. The PNC is a heritable trait, in which the number of PNCs per cell in daughter cells often mimics that of their mother cells. The PNC is heterogeneous in shape, is stable through interphase, disassembles during mitosis, and reassembles in early G1. The PNC is concentrated with newly synthesized RNA polymerase III (pol III) RNAs (MRP RNA, RNAse P H1 RNA, hY RNAs[hY1, 2, 5], Alu RNA, and SRP [7SL] RNA) and RNA binding proteins (nucleolin, PTB, CUG-BP, KSRP, Raver1, Raver2, and Rod). […] Extensive in vitro studies have shown that the PNC is unique to tumor cells and preferentially forms in tumor cells derived from solid tissues. Examination of cancer cell lines from various origins and malignant capacities has shown that PNC prevalence correlates with the malignancy of tumors and has the potential to be developed as a pan-cancer prognostic marker. […] Although the PNC is associated with a DNA locus and a handful of components have been identified, much remains to be investigated regarding the structure and function of the PNC and its mechanistic link to cancer. We have previously shown that PNC prevalence reduction is a valid strategy to identify compounds that can be used to study the structure and function of the PNC. It is necessary, however, to create a screening platform that is able to test a large number of compounds in an automated fashion. Here we report the development and robustness of an automated whole-cell phenotypic image-based screening assay that is capable of identifying such compounds. Compounds active in the primary screen were then re-screened in concentration-response to confirm activity.
PNC High Content Imaging Assay Procedure: 1. Cells at a density of 75-90% confluency in T175 flasks were harvested using 7 ml TrypLE Express cell dissociation reagent. After dissociation (5 minutes room temperature incubation) 10 ml of complete media was added to the TrypLE/cell suspension. The liquid was transferred to a 50 ml Conical tube and cells were pelleted at 1000 RPM for 5 min. Supernatant was removed and cells were resuspended to a final density of 150-200 cells/ul in complete media. 2. Cells were plated in 5 ul volume (750-1000 cells/well) into 1536 well Black uclear Aurora Low Base plates and allowed to recover and adhere at 37 C in a humidified 5% CO2 incubator for 4 hours. 3. After 4 hour incubation, compound libraries (23 nl of […] in columns 5-48) were transferred to the plates in duplicate using a 1536 well pintool. Camptothecin positive control (59 uM final) was added to column 2 and 1:3 dilutions of camptothecin was added to column 3. DMSO negative controls were present in columns 1 and 4. 4. After a 16 hour incubation in the 37 C incubator, cells were fixed by the addition of 4 ul of 6% EM grade paraformaldehyde (containing 0.1% triton X 100) directly to the cells. The plates were incubated at room temperature for 20 minutes. […]

Compound	Potency
COC(=O)c1ccc(CSc2ccccc2C)o1	inactive
COC(=O)C1=C(C)N(c2ccc(Br)cc2)C(=O)/C1=C\c1ccco1	inactive
Cn1c2ccccc2c(=O)c2c(=O)n(Cc3ccco3)c(COc3ccccc3)nc21	11.2 µM (active)
N=c1c2c(-c3ccccc3)c(-c3ccccc3)n(Cc3ccccc3)c2ncn1CCCO	4.47 µM (active)
CCOC(=O)c1c(-c2cccc(C)c2)csc1NC(=O)c1c(-c2ccccc2)noc1C	2.51 µM (active)
